Among the data in PubChem BioAssay AID720517 (National Center for Advancing Translational Sciences (NCATS), 2013) are Potency values, retold here.

A short description of the assay: qHTS for Inhibitors of Cell Surface uPA Generation: FP59 Counterscreen for Cherry-picked Compounds. A general note: In qHTS, concentration-response curves come from the screen itself.

The structures appear in SMILES notation. Records with an inconclusive call do not appear. Entries that show only a call come without a potency. Activity calls are given as the source filed them. Calls come from the whole dose curve; as a rule, active = well fitted activation curve with a large enough effect; inconclusive = small, poorly fitted or top-dose-only effect; inactive = flat fitted curve, though single readings scatter.

For the compound `CC(Sc1nnc2ccccn12)C(=O)NCc1ccc2c(c1)OCO2` (stereo not given), the Potency result was “inactive”.

`CCCCCN(C(=O)CCC(=O)OCCOc1cccc(Cl)c1)c1c(N)n(CCCC)c(=O)[nH]c1=O`: the Potency entry was “inactive”.

As to `COCc1cc(C)nc2sc(C(=O)Nc3nccs3)c(N)c12`, the Potency entry is “inactive”.

Turning to `O=c1[nH]c(SCc2cccc(Cl)c2)nc2ccccc12`, the Potency result was “inactive”.

With `COC(=O)c1c(NC(=O)c2c(OC)cccc2OC)sc2c1C(C(=O)OC)CC2` (stereo not given), the Potency result is “inactive”.

For the compound `O=C(COC(=O)Cn1cnc2ccccc21)NCc1ccc(F)cc1`, the Potency entry is “inactive”.

In the case of `CCc1ccccc1N(CC(=O)N1CCCC1)S(C)(=O)=O`, the Potency entry is “inactive”.

In the case of `Cc1c(C(=O)N2CCN(S(=O)(=O)c3cccs3)CC2)oc2ccc(F)cc12`, the Potency result was “inactive”.

Consider `C[C@H]1CN([C@@H](C)CO)C(=O)c2cccc(NC(=O)c3cnccn3)c2O[C@@H]1CN(C)S(=O)(=O)c1ccc(F)cc1`, for which the Potency entry is “inactive”.

With `COc1ccc(C(c2sc3nc(C)nn3c2O)N2CCC(C(N)=O)CC2)cc1OC` (stereo not given), the Potency entry is “inactive”.

In the case of `COc1ccc([C@H]2CC(=O)C=C(c3ccc(CNC(=O)OC(C)(C)C)cc3)C2)cc1`, the Potency result is “inactive”.

As for `Cc1cc(C)n(CCCNC(=O)c2ccc(C)o2)n1`, the Potency entry was “inactive”.

In the case of `O=[N+]([O-])c1ccccc1C=NNC(=S)NN=Cc1ccccc1[N+](=O)[O-]`, the Potency result is “inactive”.

For the compound `Cc1ccc(Cl)cc1NC(=O)c1ccccc1OCC(=O)N1CCOCC1`, the Potency entry is “inactive”.

In the case of `COc1cc(NC(=O)COC(=O)c2cc(S(=O)(=O)N3CCCCC3)ccc2Cl)c(C)cc1[N+](=O)[O-]`, the Potency entry was “inactive”.
